The nature of experiment [1]: Nuclear factor erythroid 2-related factor 2/antioxidant responsive element (Nrf2/ARE) small molecule agonists: qHTS cell viability counter screen in human keratinocytes (AID 1919968; active = well fitted curve in the direction sought with a large enough effect in the repeat runs; an effect the other way counts as inactive or inconclusive; note: nearly all actives have a fitted effect of over 55% in size). The procedure, abridged: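 Cytotoxicity was multiplexed with the Nrf2/ARE luciferase assay in the same wells. Stably transfected HaCaT keratinocytes were treated with test compounds for 23 h at 37 C. Cell viability was then measured by CellTiter-Fluor fluorescence.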

Experiment [2] is described as follows: G protein-coupled receptor (GPCR) small molecule agonists, calcium flux assay: HEK293 wild type cell line counter screen (AID 1920065). The procedure, abridged: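 Seed cells, incubate 18 h (37 C, 5% CO2); add calcium dye, 1 h at 37 C; pin-transfer compounds, ATP control or DMSO; read fluorescence 480/540 nm each second for 3 min.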
Experiment [3] in a line: p53 small molecule agonists, cell-based qHTS assay with human liver microsomes (AID 1963577). The procedure, abridged:
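p53RE-bla reporter cells were pre-incubated 5 h at 37 C, then treated with compounds plus human liver microsomes (0.5 mg/mL final) and NADPH (0.5 mg/mL final) for 16 h at 37 C. Beta-lactamase activity was read by LiveBLAzer fluorescence after 2 h at room temperature.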

Experiment [4] is described as follows: p53 small molecule agonists, cell-based qHTS assay with rat liver microsomes (AID 1963578). A digest of the protocol:
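p53RE-bla cells were exposed to compounds together with rat liver microsomes (0.5 mg/mL final) and NADPH (0.5 mg/mL final) for 16 h at 37 C, then read by LiveBLAzer beta-lactamase fluorescence after 2 h at room temperature.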

Experiment [5] is described as follows: p53 small molecule agonists, cell-based qHTS assay with rat liver microsomes: qHTS cell viability counter screen (AID 1963580). Note: nearly all actives have a fitted effect of over 45% in size. A digest of the protocol: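 Cytotoxicity counter screen: intracellular ATP measured by CellTiter-Glo luminescence in the same wells as the beta-lactamase reporter read, on HCT-116 p53RE-bla cells exposed 16 h at 37 C to compounds with rat liver microsomes and NADPH, each 0.5 mg/mL final.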

Experiment [6] can be described thus: p53 small molecule agonists, cell-based qHTS assay: qHTS cell viability counter screen (AID 1963581). Note: nearly all actives have a fitted effect of over 45% in size. A digest of the protocol: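 Viability was counter-screened in parallel with the p53 agonist reporter by measuring intracellular ATP luminescence in the same HCT-116 p53RE-bla wells after 16 h compound treatment at 37 C.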
Experiment [7] can be described thus: p53 small molecule agonists, cell-based qHTS assay (AID 1963582; active = well fitted activation curve with a large enough effect in the signal ratio in the repeat runs, not every such curve was filed as active; the % refers to the signal ratio). A digest of the protocol: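 Cells carrying a p53-responsive bla reporter are treated with test compounds for 16 h at 37 C; beta-lactamase activity is then detected with LiveBLAzer B/G FRET substrate after 2 h at room temperature.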
The target in experiment [8] is 5-hydroxytryptamine receptor 2A (Homo sapiens) (UniProt P28223). In words: 5-hydroxytryptamine receptor 2A (HTR2A) small molecule agonists, cell-based qHTS assay (AID 1963587). Note: nearly all actives have a fitted effect of over 30% in size. Note: potency is the fitted concentration of half-maximal effect. A digest of the protocol:
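CHO cells stably expressing human HTR2A, plated 18 h, loaded with calcium dye 1 h at 37 C. Agonist mode: compounds added and intracellular calcium fluorescence recorded kinetically for 2 min at 1 sec intervals.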

The target of experiment [9] is Muscarinic acetylcholine receptor M1 (Homo sapiens) (UniProt P11229). As to the kind of experiment: Cholinergic receptor muscarinic 1 (CHRM1) small molecule antagonists, cell-based qHTS assay (AID 1963588). Note: nearly all actives have a fitted effect of over 40% in size. The procedure, abridged: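 Compounds were tested at 15 concentrations in three independent runs. Dye-loaded CHRM1-CHO cells were exposed 5 min at room temperature before stimulation by acetylcholine added at 50nM. Intracellular calcium was read kinetically on FDSS for 3 min.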

The nature of experiment [10]: cAMP Responsive Elements (CRE) small molecule agonists, cell-based qHTS assay (AID 1963590). A digest of the protocol:
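Cells carrying a CRE-driven beta-lactamase reporter (HEK 293T) are seeded, incubated overnight (18 h), and treated with test compounds for 3 h at 37 C; reporter activity is then detected with a FRET substrate after 2 h at room temperature.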

Experiment [11] is described as follows: cAMP Responsive Elements (CRE) small molecule antagonists, cell-based qHTS assay (AID 1963591; active = well fitted inhibition curve with a large enough effect in the signal ratio in the repeat runs, not every such curve was filed as active; the % refers to the signal ratio). The procedure, abridged:
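Cells (CRE-bla HEK 293T, DMEM with 10% dialyzed FBS and 25 mM HEPES) are seeded and incubated 18 h. Compounds are added with NKH477 agonist at 0.25 uM final for 3 h, then FRET substrate for 2 h.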

The target in experiment [12] is Beta-2 adrenergic receptor (Homo sapiens) (UniProt P07550). In words: Adrenergic beta2 receptor (ADRB2) small molecule antagonists, cell-based qHTS assay (AID 1963592). Note: series mostly up to about 92 µM; nearly all actives have a fitted effect of over 50% in size. A digest of the protocol: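 Assay format: CHO-ADRB2 cells, 18-20hr seeding at 37C/5% CO2, then compound plus 1nM isoproterenol agonist mix for 0.5hr RT. Homogeneous time-resolved fluorescence cAMP detection after 1hr, expressed as 665/615 nm ratio.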

Experiment [13] has as its target D(2) dopamine receptor (Homo sapiens) (UniProt P14416). In words: Dopamine D2 receptor (DRD2) small molecule agonists, cell-based qHTS assay (AID 1963594). Note: nearly all actives have a fitted effect of over 35% in size. The procedure, abridged:
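HEK293 cells stably expressing human DRD2, pre-treated with PDE inhibitor Ro20-1724 (0.1 mM final) and compound 10 min at room temperature, then stimulated with NKH477 (200nM […]) for 30 min. cAMP read by HTRF (665/620 nm).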

Experiment [14] concerns the target Gonadotropin-releasing hormone receptor (Homo sapiens) (UniProt P30968). As to the kind of experiment: Human gonadotropin-releasing hormone receptor (GnRHR) small molecule agonists, calcium flux assay in GnRHR-HEK293 cells (AID 1920063). Note: nearly all actives have a fitted effect of over 35% in size. A digest of the protocol: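 Agonist activity was measured as intracellular calcium flux in HEK293 cells engineered to stably express human GnRHR. After dye loading for 1 hour at 37 C, compounds in DMSO were added and fluorescence was followed for 3 minutes.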

Experiment [15] addresses KiSS-1 receptor (Homo sapiens) (UniProt Q969F8). In words: Human kisspeptin (KISS1R) small molecule agonists, calcium flux assay in KISS1R-HEK293 cells (AID 1920064; active = well fitted curve in the direction sought with a large enough effect in the repeat runs; an effect the other way counts as inactive or inconclusive). The procedure, abridged: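 Agonist activity is monitored as intracellular calcium rise in engineered HEK293 cells carrying human KISS1R. Cells are dye-loaded for 1 h at 37 C before compound addition, and fluorescence is recorded for 3 min.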

Experiment [16] can be described thus: p53 small molecule agonists, cell-based qHTS assay with human liver microsomes: qHTS cell viability counter screen (AID 1963579). Note: nearly all actives have a fitted effect of over 45% in size. A digest of the protocol: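 p53RE-bla cells (4,000/well) were pre-incubated 5 h at 37 C, then given compounds in DMSO plus human liver microsomes (0.5 mg/mL final) and NADPH (0.5 mg/mL final) for 16 h at 37 C. Viability was read by CellTiter-Glo luminescence.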

Experiment [17] concerns the target 5-hydroxytryptamine receptor 2A (Homo sapiens) (UniProt P28223). In words: 5-hydroxytryptamine receptor 2A (HTR2A) small molecule antagonists, cell-based qHTS assay (AID 1963586). Note: nearly all actives have a fitted effect of over 45% in size. The procedure, abridged:
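CHO cells stably expressing human HTR2A were plated for 18 h at 37 C, then loaded with calcium dye for 1 h. Compounds were preincubated 5 min at room temperature before DOI (4 nM solution) was added. Kinetic fluorescence was read for 3 min.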

Experiment [18] addresses Muscarinic acetylcholine receptor M1 (Homo sapiens) (UniProt P11229). As to the kind of experiment: Cholinergic receptor muscarinic 1 (CHRM1) small molecule agonists, cell-based qHTS assay (AID 1963589). Note: nearly all actives have a fitted effect of over 35% in size. A digest of the protocol:
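Cells were plated and incubated 18 h at 37 C/5% CO2, loaded with calcium dye for 1 h at 37 C, then treated with compounds in DMSO. Fluorescence was recorded kinetically at 1 sec intervals.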

For experiment [19], the target named is D(2) dopamine receptor (Homo sapiens) (UniProt P14416). As to the kind of experiment: Dopamine D2 receptor (DRD2) small molecule antagonists, cell-based qHTS assay (AID 1963595; active = well fitted inhibition curve with a large enough effect in the signal ratio in the repeat runs, with a control signal flat; the % refers to the signal ratio). A digest of the protocol:
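Antagonist mode in DRD2-HEK293 cells: after compound addition with 0.1 mM Ro20-1724, cells received quinpirole (12 nM) and NKH477 (200 nM) for 30 min at room temperature; HTRF cAMP read after 1 h detection.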

The target of experiment [20] is Beta-2 adrenergic receptor (Homo sapiens) (UniProt P07550). As to the kind of experiment: Adrenergic beta2 receptor (ADRB2) small molecule agonists, cell-based qHTS assay (AID 1963593).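 Note: CHO cells stably overexpressing human ADRB2.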 A digest of the protocol:
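CHO cells stably over-expressing ADRB2 were plated overnight at 37C, then dosed with compounds plus a stimulation mix containing 100uM IBMX and 25uM Ro-20-1724 for 0.5hr at room temperature. cAMP was measured by HTRF competition, 1hr.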

In PubChem BioAssay (Tox21) one finds Potency data, which are given here for nine molecules.

A number with no mark means an inactive call. Results filed as inconclusive are left out. The source made the active and inactive calls. Unless noted, calls come from the whole dose curve.

Chain of Beta-2 adrenergic receptor (Homo sapiens) (P07550 whole entry, looked up): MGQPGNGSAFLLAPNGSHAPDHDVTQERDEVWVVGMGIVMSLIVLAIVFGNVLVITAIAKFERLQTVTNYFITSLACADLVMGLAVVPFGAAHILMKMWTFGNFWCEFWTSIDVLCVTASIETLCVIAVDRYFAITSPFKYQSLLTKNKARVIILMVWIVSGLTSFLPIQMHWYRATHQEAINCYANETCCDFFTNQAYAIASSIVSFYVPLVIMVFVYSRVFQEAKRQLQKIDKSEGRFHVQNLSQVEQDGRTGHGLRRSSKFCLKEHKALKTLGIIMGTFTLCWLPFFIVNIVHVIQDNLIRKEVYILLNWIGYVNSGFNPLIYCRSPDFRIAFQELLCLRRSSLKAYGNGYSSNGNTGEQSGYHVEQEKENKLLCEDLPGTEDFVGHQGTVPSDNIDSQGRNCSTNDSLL
Chain of D(2) dopamine receptor (Homo sapiens) (P14416 whole entry, looked up): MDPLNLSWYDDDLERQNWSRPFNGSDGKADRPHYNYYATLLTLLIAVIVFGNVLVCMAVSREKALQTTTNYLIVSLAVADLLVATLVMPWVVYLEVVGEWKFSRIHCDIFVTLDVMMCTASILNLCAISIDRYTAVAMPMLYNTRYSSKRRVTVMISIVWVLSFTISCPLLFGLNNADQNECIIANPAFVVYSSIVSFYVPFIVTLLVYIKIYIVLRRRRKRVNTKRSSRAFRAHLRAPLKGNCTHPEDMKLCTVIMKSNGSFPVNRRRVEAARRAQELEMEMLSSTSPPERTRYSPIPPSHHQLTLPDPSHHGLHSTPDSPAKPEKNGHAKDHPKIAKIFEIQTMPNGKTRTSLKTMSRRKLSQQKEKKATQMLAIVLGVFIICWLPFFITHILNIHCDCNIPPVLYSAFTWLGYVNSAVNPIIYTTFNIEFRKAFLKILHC
Chain of Muscarinic acetylcholine receptor M1 (Homo sapiens) (P11229 whole entry, looked up): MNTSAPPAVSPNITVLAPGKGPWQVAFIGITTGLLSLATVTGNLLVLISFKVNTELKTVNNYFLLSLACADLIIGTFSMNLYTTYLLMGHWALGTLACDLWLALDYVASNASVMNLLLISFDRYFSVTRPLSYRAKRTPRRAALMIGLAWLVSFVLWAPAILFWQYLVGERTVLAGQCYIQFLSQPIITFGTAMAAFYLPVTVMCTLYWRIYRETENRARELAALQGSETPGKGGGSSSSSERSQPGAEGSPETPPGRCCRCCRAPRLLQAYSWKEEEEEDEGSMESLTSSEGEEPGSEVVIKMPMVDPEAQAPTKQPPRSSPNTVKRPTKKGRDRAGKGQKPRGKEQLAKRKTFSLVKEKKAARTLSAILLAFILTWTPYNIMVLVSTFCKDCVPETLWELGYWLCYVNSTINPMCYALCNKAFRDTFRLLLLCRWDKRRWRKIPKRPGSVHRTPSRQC
Chain of 5-hydroxytryptamine receptor 2A (Homo sapiens) (P28223 whole entry, looked up): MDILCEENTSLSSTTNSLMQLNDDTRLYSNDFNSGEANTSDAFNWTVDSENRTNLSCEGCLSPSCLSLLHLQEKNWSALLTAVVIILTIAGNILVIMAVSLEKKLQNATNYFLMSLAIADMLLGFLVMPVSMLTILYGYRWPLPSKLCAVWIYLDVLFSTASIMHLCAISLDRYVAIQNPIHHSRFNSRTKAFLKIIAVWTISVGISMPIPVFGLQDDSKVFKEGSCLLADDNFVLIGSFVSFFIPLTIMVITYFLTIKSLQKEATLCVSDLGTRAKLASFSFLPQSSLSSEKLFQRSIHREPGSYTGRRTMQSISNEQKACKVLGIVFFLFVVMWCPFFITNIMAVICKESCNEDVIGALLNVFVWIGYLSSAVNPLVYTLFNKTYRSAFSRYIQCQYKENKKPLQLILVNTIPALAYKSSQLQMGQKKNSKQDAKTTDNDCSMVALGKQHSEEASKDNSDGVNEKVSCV
Chain of KiSS-1 receptor (Homo sapiens) (Q969F8 whole entry, looked up): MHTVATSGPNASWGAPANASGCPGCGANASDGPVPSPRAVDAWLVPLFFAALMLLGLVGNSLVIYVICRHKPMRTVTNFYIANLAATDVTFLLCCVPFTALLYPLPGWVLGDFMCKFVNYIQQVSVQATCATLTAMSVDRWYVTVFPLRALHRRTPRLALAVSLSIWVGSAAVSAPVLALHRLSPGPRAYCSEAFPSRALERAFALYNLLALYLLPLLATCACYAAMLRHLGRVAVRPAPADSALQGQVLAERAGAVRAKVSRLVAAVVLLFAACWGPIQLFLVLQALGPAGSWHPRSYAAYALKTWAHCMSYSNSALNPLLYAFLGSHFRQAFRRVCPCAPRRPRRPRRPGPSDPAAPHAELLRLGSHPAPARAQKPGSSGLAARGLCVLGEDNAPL
Chain of Gonadotropin-releasing hormone receptor (Homo sapiens) (P30968 whole entry, looked up): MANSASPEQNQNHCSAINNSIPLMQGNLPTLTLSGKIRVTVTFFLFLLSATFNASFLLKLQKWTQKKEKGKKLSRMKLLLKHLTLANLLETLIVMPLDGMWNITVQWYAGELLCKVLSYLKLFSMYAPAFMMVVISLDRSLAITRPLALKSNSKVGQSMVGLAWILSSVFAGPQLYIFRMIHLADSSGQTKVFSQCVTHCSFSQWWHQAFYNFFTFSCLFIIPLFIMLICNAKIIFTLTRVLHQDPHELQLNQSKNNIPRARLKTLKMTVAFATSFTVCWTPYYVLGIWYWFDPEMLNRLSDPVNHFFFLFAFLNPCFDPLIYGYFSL

In the case of `CCCCCCCCCCCCCCCCN`, the Potency result in [1], in [2], in experiment [3], in [4], in experiment [5] and in experiment [6] was “inactive” throughout. Besides, the Potency entry in experiment [7], in experiment [9], in [10], in experiment [11], in experiment [12] and in experiment [13] was “inactive” each time. Further, the Potency in experiment [8] was 23.9 µM (active).

With `Cc1ccc2c(Br)cc(Br)c(O)c2n1`, the Potency result in [1], in experiment [14], in experiment [15], in experiment [2], in experiment [3] and in experiment [4] was “inactive” each time. The Potency entry in experiment [16], in [5], in experiment [6], in [7], in experiment [17] and in experiment [8] was “inactive” in each case. For the same molecule, the Potency result in experiment [9], in [18], in [10], in experiment [12], in [13] and in experiment [19] was “inactive” throughout.

`CCCc1ncc(C[n+]2ccccc2C)c(N)n1`: the Potency result in experiment [1], in experiment [2], in [3], in [16], in experiment [5] and in experiment [6] was “inactive” throughout. The Potency entry in [7], in experiment [17], in experiment [9], in experiment [18], in experiment [10] and in experiment [11] was “inactive” in each case. Moreover, the Potency result in experiment [12] and in experiment [13] was “inactive” in each case.

As to `Cc1ccccc1N=C(N)Nc1ccccc1C`, the Potency entry in [1], in [16], in experiment [5], in [6], in experiment [17] and in [8] was “inactive” each time. Moreover, the Potency result in [18], in experiment [10], in experiment [11], in experiment [12], in [13] and in experiment [19] was “inactive” in each case.

In the case of `CCCCCC(CO)CCC` (stereo not drawn), the Potency entry in experiment [1], in experiment [14], in experiment [15], in experiment [2], in experiment [3] and in experiment [4] was “inactive” throughout. Further, the Potency result in experiment [16], in experiment [5], in experiment [6], in experiment [7], in [17] and in experiment [8] was “inactive” throughout. For the same molecule, the Potency entry in [9], in experiment [18], in experiment [10], in experiment [11], in experiment [12] and in [20] was “inactive” throughout. The Potency result in experiment [13] and in [19] was “inactive” each time.

As to `CC(C)CCCC(C)CC=O` (stereo not drawn), the Potency result in [1], in experiment [3], in experiment [4], in experiment [16], in experiment [5] and in experiment [7] was “inactive” in each case. The Potency entry in [17], in experiment [9], in experiment [10], in [12], in experiment [13] and in [19] was “inactive” each time.

Turning to `CC(C)COC(=O)CC(C(=O)OCC(C)C)S(=O)(=O)O` (stereo not drawn), the Potency result in [1], in experiment [14], in [15], in experiment [2], in experiment [3] and in [4] was “inactive” throughout. Besides, the Potency entry in experiment [16], in [5], in experiment [6], in experiment [7], in experiment [17] and in experiment [8] was “inactive” each time. Also, the Potency result in experiment [9], in experiment [18], in experiment [10], in experiment [11], in experiment [12] and in [13] was “inactive” each time. The Potency entry in experiment [19] was “inactive”.

Regarding `CCOC(=O)c1ccccc1OC`, the Potency entry in experiment [1], in [2], in experiment [16], in [5], in experiment [6] and in experiment [17] was “inactive” throughout. The Potency entry in experiment [10], in experiment [11], in experiment [12], in [13] and in experiment [19] was “inactive” each time.

Regarding `C=CCOC(=O)CCC1CCCCC1`, the Potency entry in experiment [1], in [14], in experiment [15], in experiment [2], in experiment [3] and in [4] was “inactive” throughout. Also, the Potency result in experiment [16], in experiment [5], in [6], in experiment [7], in experiment [17] and in experiment [8] was “inactive” throughout. Besides, the Potency entry in experiment [9], in experiment [18], in experiment [10], in experiment [11], in experiment [12] and in experiment [20] was “inactive” in each case. In addition, the Potency result in [13] was “inactive”.
